The source made the active and inactive calls. The call rests on the fitted dose curve; in most records, active means well fitted curve in the direction sought with a large enough effect; inconclusive means small, poorly fitted or top-dose-only effect, or another doubt; inactive means no such curve, though single readings can be large; an effect the other way counts as inactive or inconclusive.

Chain of Alpha-galactosidase A (Homo sapiens) (P06280 whole entry, looked up): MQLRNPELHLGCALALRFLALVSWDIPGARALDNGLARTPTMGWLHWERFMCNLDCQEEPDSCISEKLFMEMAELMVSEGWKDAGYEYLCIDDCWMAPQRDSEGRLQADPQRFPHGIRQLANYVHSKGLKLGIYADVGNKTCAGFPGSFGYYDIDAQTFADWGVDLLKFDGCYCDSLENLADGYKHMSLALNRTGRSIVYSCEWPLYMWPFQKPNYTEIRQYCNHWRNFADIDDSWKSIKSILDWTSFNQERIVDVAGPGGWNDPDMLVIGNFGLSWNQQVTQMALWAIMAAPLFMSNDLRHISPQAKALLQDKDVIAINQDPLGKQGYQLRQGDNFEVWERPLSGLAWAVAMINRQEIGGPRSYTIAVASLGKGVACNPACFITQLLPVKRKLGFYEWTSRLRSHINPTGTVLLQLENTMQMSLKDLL

Test system in the first test: not listed separately
Put plainly: Confirmation and Secondary Assay for Modulators of Hemoglobin Beta Chain Splicing at IVS2 705 locus (AID 930).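 Further: HeLa cells stably expressing the EGFP-705 splicing reporter; GFP fluorescence per well restored by corrected splicing of the IVS2-705 intron in EGFP.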 Particulars: HeLa EGFP-705 splicing reporter, GFP fluorescence, 48 h; series mostly up to 46.1 µM. The essentials:
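Assay measures total GFP intensity per well in HeLa EGFP-705 cells after 2 days with compound; mis-splicing normally truncates EGFP, so fluorescence indicates corrected splicing.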
For the compound `CN1C2CC(OC(=O)C(CO)c3ccccc3)C[C@@H]1[C@H]1OC21` (stereo partly specified), the outcome was inactive. `CC(C)(C)NCC(O)COc1cccc2c1CC(O)C(O)C2` (stereo unspecified): the compound was called inactive. Same read-out and setting: then `COC(=O)C1C(O)CC[C@H]2CN3CCc4c([nH]c5ccccc45)C3C[C@H]12` (stereo partly specified), with “inactive”; and `CNC(C)C1CC[C@H](N)[C@@H](OC2C(N)C[C@H](N)[C@@H](OC3OC[C@](C)(O)C(NC)[C@H]3O)C2O)O1` (stereo partly specified), with “inactive”. Take `CC(CCC(=O)O)C1CCC2C3CC[C@H]4CC(O)CC[C@@]4(C)C3CC[C@@]12C` (stereo partly specified): the compound was classed as inactive.

For `CC(=O)[C@]1(O)CCC2C3CC(C)C4=CC(=O)C=CC4(C)[C@@]3(F)C(O)C[C@]21C` (stereo partly specified), the outcome was inactive.

The target of the next test is Alpha-galactosidase A (Homo sapiens) (UniProt P06280). Kind of test: Counterscreen for Glucocerebrosidase Inhibitors: qHTS Assay for Human alpha-Galactosidase at pH 4.5 (AID 992). Particulars: purified enzyme, fluorogenic substrate; series mostly up to 76.9 µM. The text has this:
NIH Chemical Genomics Center [NCGC]
NIH Molecular Libraries Screening Centers Network [MLSCN]
PI Name: Zheng, Wei [NIH]
Alpha-galactosidase is a homodimeric glycoprotein that hydrolyzes the terminal alpha-galactosyl moieties from glycolipids and glycoproteins. Deficiency of this enzyme results in Fabry Disease with progressive accumulation of globotriaosylceramide and other glycosphingolipids in vascular endothelial cells that causes renal failure, myocardial infarction and stroke, and premature death in patients. It has reported that the improper folding and trafficking of alpha-galactosidase resulted from the genetic mutations may account for a significant numbers of Fabry patients. […] We optimized this alpha-galactosidase assay in 1536-well plate format for identifying the novel small molecule inhibitors with the structures other than the sugar analogs in order to develop the new pharmacological chaperones.
NCGC Assay Protocol Summary:
This is a fluorogenic enzyme assay with 4-Methylumbelliferyl alpha-D-galactopyranoside as the substrate and human […] as the enzyme preparation. Upon the hydrolysis of this fluorogenic substrate, the resulting product, […]. 4-Methyllumbelliferone, can be excited at 365 nm and emits at 440 nm which can be detected by a standard fluorescence plate reader. Data were normalized to the controls for basal activity (without enzyme) and 100% activity (with enzyme). In the AC50 values were determined from concentration-response data modeled with the standard Hill equation.
Assay buffer: 50 mM citric acid, 0.005% Tween-20, pH 4.5. (pH 4.5 is an optimal condition for this enzyme assay)
1536-well assay protocol for the human alpha-galactosidase:
(1) Add 2 ul/well of enzyme (2 nM final)
(2) Add 23 nL compounds in DMSO solution. The final titration was 0.7 nM to 77 uM.
(3) Add 1 ul of substrate (80 uM final)
(4) Incubate at room temperature for 20 min.
(5) Add 2 ul stop solution (1M NaOH and 1M Glycine mixture, pH 10)
(6) Detect the assay plate in a ViewLux plate reader (PerkinElmer) with Ex=365 nm and Em=440nm.
Keywords: Alpha-galactosidase, Fabry Disease, pharmacological chaperone, chaperone therapy, high throughput screening, alpha-galactosidase inhibitor, MLSMR, MLSCN, NIH Roadmap, qHTS and NCGC
On the technique in general: A counterscreen serves to expose hits that act by an unwanted route or on another target.
Consider `CCCCCCCCCN1C[C@H](O)[C@@H](O)[C@H](O)[C@H]1CO`, for which the compound was classed as inactive. With `CC(C)(C)Oc1ccccc1Nc1nc(NCCO)nc(N2CCCC2)n1`, the result was inactive. Take `COc1ccc(Cl)cc1Nc1nc(NCCO)nc(N2CCCC2)n1`: the result was inactive.

Consider `CCc1nnc(NC(=O)c2ccc(NS(=O)(=O)c3ccccc3)cc2)s1`, for which the outcome was inactive. On the same count and under the same terms, then `Cc1cc(N2CCOCC2)nc2ccc(NC(=O)C3CCCCC3)cc12`, with “inactive”.

Another test has as its target alpha-glucosidase (Oryza sativa, rice) (UniProt Q653V4). Put plainly: Counterscreen for Glucocerebrosidase Inhibitors: qHTS Assay for Rice alpha-Glucosidase at pH 5.0 (AID 997). To be noted: rice alpha-glucosidase enzyme activity; series mostly up to 76.9 µM. The essentials: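 Endpoint fluorogenic assay at pH 5.0: compounds (0.7 nM to 77 uM) titrated against 4 nM rice enzyme and 400 uM 4-MU-alpha-glucoside for 20 min at room temperature; NaOH/glycine stop, read ex 365/em 440 nm, Hill-fitted AC50.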
Consider `CCCCCCCCCN1C[C@H](O)[C@@H](O)[C@H](O)[C@H]1CO`, for which the outcome was inactive. `CC(C)(C)Oc1ccccc1Nc1nc(NCCO)nc(N2CCCC2)n1`: the call was inactive. Turning to `COc1ccc(Cl)cc1Nc1nc(NCCO)nc(N2CCCC2)n1`, the call was inactive.

As to `CCc1nnc(NC(=O)c2ccc(NS(=O)(=O)c3ccccc3)cc2)s1`, the result was inactive. Consider `Cc1cc(N2CCOCC2)nc2ccc(NC(=O)C3CCCCC3)cc12`, for which the compound was called inactive.
